An excerpt weighted towards active compounds, which were near 2.7% of everything screened.
HIV Env fusion = HIV envelope-mediated fusion inhibition; HeLa-JRFL Env/CEM21 cell fusion, luciferase; inhibition, % at 12.3 µM; actives 1.1% (n = 360,000); AID 651610;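 active means mean replicate inhibition score of at least 50 and every replicate individually at or above 50; inconclusive means only one of the two criteria met; inactive means mean below 50 and not all replicates reaching 50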
PGC1a acetyl inh = modulators of PGC1a acetylation; U2OS PGC1a acetylation, AlphaScreen anti-acetyl-lysine; with virally co-expressed GCN5 acetyltransferase; inhibition, % at 15.6 µM; actives 0.17% (n = 350,000); AID 651687;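 active means every replicate shows inhibition of at least 40%; inconclusive means mean inhibition at least 40% but some replicate below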
PAX8 reporter = PAX8 transcriptional activity inhibition; RMG-I TPO-luciferase reporter, SteadyGlo, 24 h; inhibition, % at 12.6 µM; actives 1.2% (n = 360,000); AID 652154;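 active means mean replicate inhibition at least 60% with every replicate also reaching 60%; inconclusive means only one of the two criteria is met; inactive means mean below 60% and not all replicates reaching 60%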;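 further: luciferase light reporting Pax8 driven TPO promoter activity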
EWS-Fli block = inhibitors of EWS/Fli oncoprotein transcriptional activity | actives 0.67% (n = 350,000) | inhibition, % at 12.6 µM | AID 651661 | A673 NR0B1-luciferase reporter, viability-normalised;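 active means mean inhibition of at least 50% after viability correction, with every replicate also passing that limit; inconclusive means mean reaches 50% but only one of two replicates passes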;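 further: firefly luciferase signal divided by Alamar Blue viability fluorescence both relative to DMSO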
CFTR F508del cor = correctors of CFTR F508del function in bronchial epithelial cells; CFBE cells, YFP halide quenching; stimulated with forskolin plus potentiator P3; % fluorescence drop versus neutral controls; activity (quench increase), % at 7.58 µM; actives 0.36% (n = 350,000); AID 720511;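 active means mean added fluorescence quench of at least 8% versus neutral control, with both replicates also reaching 8%; inconclusive means only one of the mean or replicate conditions met; inactive means mean below 8% and not both replicates reaching 8%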;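 further: cells transiently co-express mutant CFTR-F508del with the halide-sensitive YFP; corrector assay measuring rescue of mutant channel to the surface after 24 h compound exposure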
INS-1E GSIS act = primary screen for activators of insulin secretion dependent on glucose, INS-1E cells, GLuc reporter luminescence; INS-1E GLuc reporter insulin secretion, 2-3 h; activation, % at 16.6 µM; actives 0.61% (n = 370,000); AID 743287;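 active means lowest replicate activation of at least 40%, so every replicate reaches that level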
Large screens that a line does not name were inactive.

COc1ccc(N2C(=O)c3ccccc3NC(=O)C2C(=O)NCCc2ccccc2F)cc1 (stereo unspecified)	HIV Env fusion 58 (no result: PGC1a acetyl inh)
O=C(Nc1ccc2c(c1)OCO2)N[C@H]1CC[C@@H](CCNC(=O)C2CCCCC2)O[C@@H]1CO	none
CCC(=O)Nc1ccc2c(c1)C(=O)N(C)C[C@@H](OC)[C@H](C)CN(CC1CC1)[C@H](C)CO2	none (no result: HIV Env fusion)
C=CCNC(=O)C1CC1(c1cccc(C)c1)c1cccc(C)c1 (stereo unspecified)	none
CCc1ccc(OCC(=O)NNC(=O)C2CCC2)cc1	HIV Env fusion 64 (no result: PGC1a acetyl inh)
COc1ccc(N2C(=O)CC(Cc3ccccc3)C2=O)cc1 (stereo unspecified)	none (no result: EWS-Fli block, CFTR F508del cor, INS-1E GSIS act)
O=C1C=CC2(C=C1)O[C@H](Cc1ccccc1)[C@@H](Cc1ccccc1)O2	PGC1a acetyl inh inconclusive, PAX8 reporter 121
CN1C(=O)C2(c3ccccc31)N(C)CC(c1ccccn1)C21SC(=S)N(Cc2ccco2)C1=O (stereo unspecified)	none (no result: PGC1a acetyl inh, EWS-Fli block, CFTR F508del cor, INS-1E GSIS act)
COc1ccc(NC(=O)Nc2ccc3c(c2)N(C)C(=O)CS3)cc1Cl	HIV Env fusion 76 (no result: PAX8 reporter, EWS-Fli block, CFTR F508del cor, INS-1E GSIS act)
CO[C@H]1CN(C)C(=O)c2cc(NC(=O)C3CC3)ccc2OC[C@H](C)N(Cc2nccs2)C[C@H]1C	none (no result: HIV Env fusion)
COc1ccc(/C=C/C(=O)c2cc(F)ccc2OC(=O)c2ccccc2)cc1OC	PAX8 reporter 77 (no result: EWS-Fli block, CFTR F508del cor, INS-1E GSIS act)
Cc1ccc(COc2cccc3c2CCN(Cc2ccc(F)cc2)C3=O)cc1	none (no result: PGC1a acetyl inh, CFTR F508del cor)
COCCNC(=O)C[C@@H]1CC[C@H]2[C@@H](COc3ccc(NC(=O)COC)cc3C(=O)N2C)O1	none
Cn1c(NC(=O)C[n+]2cc(-c3ccc(Cl)cc3)n3c2CCC3)cc(=O)n(C)c1=O	none (no result: PGC1a acetyl inh, CFTR F508del cor)
COc1ccc(NC(=O)c2ccc(OCC3CCCO3)cc2)cc1Cl (stereo unspecified)	none
c1ccc(Oc2ccccc2-c2cc(NCCc3cccnc3)n3nccc3n2)cc1	INS-1E GSIS act 53 (no result: PGC1a acetyl inh)
Cc1ccc(NC(=O)c2cc(C)n(-c3ccccc3)c2C)cc1	EWS-Fli block 69 (no result: CFTR F508del cor, INS-1E GSIS act)
COc1ccc(CCNc2oc(-c3cccc4ccccc34)nc2P(=O)(OC)OC)cc1OC	HIV Env fusion 69 (no result: EWS-Fli block, CFTR F508del cor)
C[C@@H]1CN([C@@H](C)CO)C(=O)Cc2cc(NC(=O)Nc3ccc(C(F)(F)F)cc3)ccc2O[C@H]1CN(C)S(=O)(=O)c1ccc(F)cc1	PAX8 reporter 94
COc1cc(Cn2c3ccc(NC(=O)CCc4ccccc4)cc3c(=O)n2C)ccc1F	EWS-Fli block 54
C[C@H](CO)N1C[C@H](C)[C@@H](CN(C)C(=O)c2cnccn2)Oc2ncc(C#CCC3CCCC3)cc2C1=O	none (no result: PAX8 reporter)
O=[N+]([O-])c1ccc(/C=C/C2=NN(c3ccccc3)C(c3ccco3)C2)o1 (stereo unspecified)	CFTR F508del cor 16 (no result: PGC1a acetyl inh)
Cc1ccc(OCC(=O)NC(=S)Nc2cccc(NC(=O)c3ccccc3)c2)cc1	INS-1E GSIS act 49 (no result: EWS-Fli block, CFTR F508del cor)
O=C(Nc1nnc(CCS(=O)(=O)c2ccc3ccccc3c2)s1)c1cccs1	INS-1E GSIS act 106.4 (no result: EWS-Fli block, CFTR F508del cor)
O=c1c2c([N+](=O)[O-])cc([N+](=O)[O-])cc2nc2ccccn12	none
C[C@H]1CN([C@@H](C)CO)C(=O)c2cccc(NC(=O)Nc3ccc(C(F)(F)F)cc3)c2O[C@@H]1CN(C)Cc1ccc(-c2ccccc2)cc1	none (no result: HIV Env fusion, PAX8 reporter)
O=C1c2ccccc2NC(c2ccccn2)N1c1ccc(Cl)cc1 (stereo unspecified)	INS-1E GSIS act 62 (no result: HIV Env fusion, PAX8 reporter, EWS-Fli block, CFTR F508del cor)
Cc1ccc2cc(CN(CC3CCCO3)C(=S)Nc3ccccc3)c(=O)[nH]c2c1C (stereo unspecified)	CFTR F508del cor 12.3 (no result: PGC1a acetyl inh)
O=C(C[C@H]1C[C@H]2c3cc(NC(=O)Cc4ccncc4)ccc3O[C@H]2[C@@H](CO)O1)NCc1cc(F)ccc1F	none
NC(=S)NN=Cc1nccc2c(C(F)(F)F)cccc12	HIV Env fusion inconclusive, PAX8 reporter 72.5
C[C@@H]1CN([C@H](C)CO)C(=O)c2cc(NC(=O)Nc3ccc(F)cc3)ccc2O[C@@H]1CN(C)S(=O)(=O)c1ccc(F)cc1	none (no result: PAX8 reporter)
Cc1nc(C)c(C(=O)Nc2ncc([N+](=O)[O-])s2)o1	EWS-Fli block 57 (no result: PGC1a acetyl inh)
CN1CCN(c2ccc(CNC(=O)C3(C)Cc4c(-c5ccccc5)ccnc4O3)cc2)CC1 (stereo unspecified)	INS-1E GSIS act 45 (no result: PGC1a acetyl inh)
CC1(C)N=C(c2ccccc2)C(c2ccccc2)=N1	INS-1E GSIS act 41
O=C(C1CCCC1)N1CC(=O)N2[C@H](CO)[C@@H](c3ccc(-c4cccnc4)cc3)[C@H]2C1	none (no result: HIV Env fusion, PGC1a acetyl inh, PAX8 reporter)
Cc1cccc(C(=O)OCC(=O)N2CCN(C(=O)c3ccco3)CC2)c1O	none
C[C@@H]1CN([C@H](C)CO)S(=O)(=O)c2ccc(C3=CCCC3)cc2O[C@@H]1CN(C)S(=O)(=O)c1cn(C)cn1	none
CCC(Sc1nc(-c2ccccc2)c(-c2ccccc2)[nH]1)C(=O)O (stereo unspecified)	INS-1E GSIS act 67
C[C@H](CO)N1C[C@H](C)[C@@H](CN(C)Cc2ccc(C(F)(F)F)cc2)OCCCC[C@H](C)Oc2ccc(NC(=O)Nc3ccc(F)cc3)cc2C1=O	PAX8 reporter 88
Cc1ccc(-n2nnc(-c3nccs3)n2)cc1	EWS-Fli block 82
CC(C)CC#Cc1cnc2c(c1)C(=O)N([C@H](C)CO)C[C@H](C)[C@H](CN(C)C(=O)c1cnccn1)O2	none (no result: PAX8 reporter)
C[C@@H]1CN([C@@H](C)CO)C(=O)Cc2cc(NC(=O)NC3CCCCC3)ccc2O[C@H]1CN(C)Cc1ccc(Oc2ccccc2)cc1	PAX8 reporter 71
C[C@H](CO)N1C[C@H](C)[C@H](CN(C)S(=O)(=O)c2ccccc2)OCCCC[C@H](C)Oc2ccc(NC(=O)Nc3ccc(C(F)(F)F)cc3)cc2C1=O	PAX8 reporter 74
CC(C)[C@@H]1CC[C@@H](C)C[C@H]1OC(=O)C[n+]1cc(-c2ccc(Cl)cc2)n2c1CCCCC2	HIV Env fusion 82.7, PAX8 reporter 112.7 (no result: INS-1E GSIS act)
NC(=O)NC(=O)CSc1nc(C2CCCCC2)n(-c2ccccc2)n1	none (no result: PGC1a acetyl inh, CFTR F508del cor)
Cc1ccccc1-c1cnc2c(c1)C(=O)N([C@@H](C)CO)C[C@H](C)[C@H](CN(C)Cc1cncnc1)O2	none
Cc1ccc(-n2[nH]c(=O)c(-c3ccccn3)c2C)cc1	PAX8 reporter 75, EWS-Fli block 74
CCNC(=O)C[C@H]1CC[C@@H]2[C@H](COc3ccc(NC(=O)c4ccc5c(c4)OCO5)cc3C(=O)N2C)O1	none

Assay outcomes: PubChem, Broad Institute
